Bioassay records: PubChem, Milwaukee Institute for Drug Discovery
NS3h inh CB = HCV NS3 helicase inhibitors, primary screen, biochemical, fluorescence polarization, ChemBridge library; Hepatitis C virus NS3 helicase; NS3h Cy5-dT15 DNA binding; inhibition, % at 100 µM; actives 1.6% (n = 16,000);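 active = inhibition above the average over every tested compound plus 3 SD, cut at about 40% in these data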
Cy5 interf NS3h = Cy5 fluorescence quenchers or enhancers, artefact control for HCV NS3 helicase inhibitor project, biochemical, ChemBridge library, Cy5 readout. Cy5-dT15 DNA with NS3h, fluorescence interference; actives lie on both sides; signal over control mean, under 1 quenches. actives 6% (n = 16,000). AID 720488, 2013. fluorescence interference ratio at 100 µM;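 active = compound fluorescence over control fluorescence at most 0.8, a quencher, or at least a set upper limit, an enhancer; inactive = ratio between 0.8 and the set upper limit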
Numbers without * were called inactive. A selection: hits, their analogues and other compounds. The true share with any hit is near 7.6%.

SMILES | NS3h inh CB | Cy5 interf NS3h
C=CCOc1ccc(/C=C2\SC(=S)N(c3ccc(OC)cc3)C2=O)cc1OC | 14 | 0.73*
Cc1cc2nc(-c3cccc(NC(=S)NC(=O)c4ccco4)c3)oc2cc1C | 16 | 1.1
COc1cc(C(=O)Nc2c(C)cccc2C(C)C)c(Br)c(OC)c1OC | 7 | 1.2*
O=C(CSc1nc2ccccc2s1)Nc1nc2ccccc2s1 | 8 | 0.97
Nc1ccc(C(=O)NCCNCCNC(=O)c2ccc(N)cc2)cc1 | 15 | 0.8*
CCc1c(C)c(C#N)c2nc3ccccc3n2c1NCCO | 11 | 1
O=C1NN(c2ccc(F)cc2)C(=O)/C1=C\c1ccc(-c2cccc(C(=O)O)c2)o1 | 15 | 0.82
Cc1ccc(C2=C/C(=C\c3ccc(-c4ccccc4C(=O)O)o3)C(=O)O2)cc1 | 24 | 0.79*
C=CCN1C(=O)/C(=C\c2ccc(OCc3cccc4ccccc34)cc2)SC1=S | 4 | 1.1
S=c1oc(COc2ccc(Cl)cc2Cl)nn1CN1CCCCC1 | 6 | 1.1
O=[N+]([O-])c1ccc(N2CCN(CCO)CC2)cc1NCCc1ccccc1 | 8 | 0.96
Cc1ccc(-c2nc3cc(Cl)ccc3o2)cc1NC(=O)c1ccc2c(c1)OCCO2 | -4 | 1.2
COc1ccc(C(O)(CNCc2ccccc2)c2ccc(Br)cc2)cc1 (stereo not given) | 16 | 0.73*
C/C(O)=C(\C#N)P(C)(=O)OCC(C)C (stereo not given) | -4 | 0.97
CCOC(=O)c1c(-c2ccc(C)cc2)csc1NC(=O)C(C)(C)C | 19 | 0.69*
O=C(Oc1ccccc1C(=S)N1CCOCC1)c1ccc([N+](=O)[O-])cc1 | 2 | 0.89
COc1ccc(C(=O)N2CCN(S(C)(=O)=O)CC2)cc1 | -2 | 1.1
O=C(Nc1c(C(=O)N2CCOCC2)cnn1-c1ccccc1)c1ccccc1 | -2 | 1
O=C(CCC(NC(=O)OCc1ccccc1)C(=O)OCc1ccccc1)Oc1ccc([N+](=O)[O-])cc1 (stereo not given) | 10 | 0.88
O=C(N/N=C\c1ccc(Br)s1)Nc1ccccc1 | 9 | 0.9
COc1ccc(N(CC(=O)Nc2ccc(C(=O)N3CCOCC3)cc2)S(=O)(=O)c2ccccc2)cc1 | 13 | 0.72*
Cc1ccc(NC(=O)c2ccc(I)cc2)cc1Cl | 4 | 1.1
CCc1ccccc1NC(=O)CN(c1cc(OC)ccc1OC)S(C)(=O)=O | -5 | 1
COc1ccc(Br)cc1CN1CCN(S(C)(=O)=O)CC1 | 8 | 0.67*
Cc1cc(/C=C2\C(=O)NC(=S)N(c3ccccc3)C2=O)c(C)n1-c1ccccc1 | 0 | 1.1
SMILES | NS3h inh CB | Cy5 interf NS3h
Cc1ccc(N=Cc2ccc([N+](=O)[O-])s2)c(C)c1 | 29 | 0.8*
Nc1ccc(Oc2ccc(N)c(N)c2)cc1 | -10 | 0.19*
CN1C(=O)/C(=C/c2ccccc2F)SC1=S | 10 | 0.97
C=C1CSc2nc(=O)c3c4c(sc3n21)CCC4 | 6 | 0.94
O=[N+]([O-])c1ccccc1NC(=NS(=O)(=O)c1ccccc1)c1ccccc1 | 5 | 0.99
Cc1ccc(Nc2nc(-c3ccc(-c4ccccc4)cc3)cs2)cc1 | -6 | 0.98
C=CCN1C(=O)/C(=C/c2ccccc2OCc2ccccc2Cl)SC1=S | 10 | 0.65*
O=C(Nc1ccc(S(=O)(=O)N2CCCCCC2)cc1)c1ccc(F)cc1 | 2 | 0.86
Cc1ccc(N2C(=O)NC(=O)/C(=C\c3ccc(Cl)cc3)C2=O)cc1 | 14 | 1
CCN(CC)c1ccc(/C=C2/SC(=S)N(CNc3cccc(C)c3)C2=O)cc1 | 9 | 0.65*
FC(F)(F)c1ccccc1CN1CCN(Cc2cccnc2)CC1 | -15 | 1.1
O=C(Nc1c(C(=O)N2CCCCC2)cnn1-c1ccccc1)c1ccccc1Cl | 3 | 1
CCOc1cc(/C=C2\SC(=S)N(c3ccc(F)cc3)C2=O)ccc1O | -2 | 0.96
C=CCN1C(=O)/C(=C/c2cccc(Br)c2)SC1=S | 0 | 0.94
COC(=O)c1cccc(N2C(=O)c3ccc(Oc4ccc(NC(C)=O)cc4)cc3C2=O)c1 | -25 | 1.3*
O/N=C\c1ccc(OCC(O)Cn2c3ccccc3c3ccccc32)cc1 (stereo not given) | 8 | 0.92
COc1ccc(N(CC(=O)Nc2ccc(Cl)cc2)S(=O)(=O)c2ccccc2)cc1Cl | 5 | 1.1
Cc1cc([N+](=O)[O-])ccc1NC(=O)c1ccccc1 | -19 | 1
CC1=NN(C(=O)c2cccnc2)C(C)(O)C1(C)C (stereo not given) | -2 | 0.65*
O=C(NC[n+]1ccccc1)c1ccc(Cl)cc1 | 3 | 1.2*
O=C1NC(=O)N(c2ccc(Cl)cc2)C(=O)/C1=C\c1ccc(-c2ccccc2[N+](=O)[O-])o1 | 1 | 1
COc1ccc(N=Cc2ccc(O)c(OC)c2)cc1 | 11 | 0.8*
COc1ccc2c(Cl)c(C(=O)Nc3ccc(N4CCOCC4)cc3)sc2c1 | 9 | 0.97
N/C(=N/OC(=O)c1ccccc1F)c1ccc([N+](=O)[O-])cc1 | -6 | 0.78*
CC(=O)Nc1cccc(Oc2ccc3c(c2)C(=O)N(c2ccccc2)C3=O)c1 | 8 | 0.99
SMILES | NS3h inh CB | Cy5 interf NS3h
COc1ccc(N2C(=O)C3C4c5ccccc5C(C)(c5ccccc54)C3C2=O)cc1 (stereo not given) | 6 | 1
Cc1cc([N+](=O)[O-])ccc1-c1cc2ccccc2oc1=O | 18 | 0.69*
O=C(O)c1cnn2c1NC(c1ccc(F)cc1)CC2C(F)(F)F (stereo not given) | -4 | 0.95
COC(=O)CNC(=O)C1COc2ccccc2O1 (stereo not given) | 6 | 1.2*
CCCCCC12CCC(O)(CC1)C/C2=N\NS(=O)(=O)c1ccc(C)cc1 | 20 | 0.73*
Cc1cccc(NC(=O)CC2S/C(=N/N=C\c3cccc(O)c3)NC2=O)c1C (stereo not given) | -12 | 1.1
O=C1NC(=O)N(c2ccccc2F)C(=O)/C1=C/c1ccc(O)c(Cl)c1 | 30 | 0.98
CC(C)(C)c1ccc(OCC(=O)Nc2cccc(C(=O)Nc3nccs3)c2)cc1 | -6 | 0.8*
COCCNC(=O)c1cc2n(n1)C(C(F)(F)F)CC(c1ccc(F)cc1)N2 (stereo not given) | 2 | 1
COc1ccc(C2C3=C(CC(C)(C)CC3=O)OC3=C2C(=O)CC(C)(C)C3)cc1Br | 16 | 0.89
Cc1ccc(/C=C(\NC(=O)c2ccc(C)cc2)C(=O)NC(C)C)cc1 | 12 | 0.92
COc1ccc2nc(C)c(CC=C(Cl)Cl)c(Cl)c2c1 | 1 | 1.1
Cc1ccc(N=C2NC(=O)/C(=C/c3ccc(O)cc3)S2)cc1C | -4 | 0.94
O=C(/C=C/c1ccccc1)Nc1ccccc1I | 12 | 0.96
COc1ccc(OC)c(NC(=O)c2cc(-c3ccccc3)nc3ccccc23)c1 | -2 | 0.98
CCOC(=O)C1=C(C)NC(=O)NC1c1ccc(OC)cc1OC (stereo not given) | 1 | 0.96
